Each structure is given as a SMILES string. The panel holds about 83,000 compounds, 20% with a hit somewhere; the sample as a whole holds those more often.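 Plates (96-well) were seeded with cells, treated with compound at one concentration, and incubated for 48 hours before percent growth was determined.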 Unmarked numbers belong to inactive results. Activity calls are given as the source filed them. How the source made its calls: active means growth percent below 10; inactive means the rest.

Common to all, as to assay: NCI-60 one-dose screen, 48 h (100 = growth as untreated, 0 = no growth, -100 = all killed)
What all share (conditions): 10 µM unless noted

The subject of assay [1] is SR leukemia.
Assay [2] deals with RPMI-8226 leukemia.
Assay [3] has as its system OVCAR-8 ovarian.
Assay [4] deals with OVCAR-5 ovarian.
In assay [5] the test system is OVCAR-4 ovarian.
Assay [6] has as its system SK-OV-3 ovarian.
The test system of assay [7] is IGROV1 ovarian.
In assay [8] the test system is OVCAR-3 ovarian.
For assay [9], the system named is HS 578T breast.
Assay [10] relates to NCI/ADR-RES ovarian.

As to `NS(=O)(=O)c1cc2c(cc1Cl)NC=NS2(=O)=O`, the growth in assay [1] was 96.1%; in assay [2], 104%; in [3], 102%; in assay [4] it was 100%; in [5] it was 107%; in assay [6], 110%. The growth in assay [7] is 109%; in assay [8], 117%; in assay [9], 118%; in assay [10] it was 108%.
`COc1cc(NC(C)CCCN)c2nc(C)ccc2c1Oc1ccc(F)cc1` (stereo not given): the growth in [1] is 60.9%; in assay [2], 70.3%; in assay [3], 77.4%; in assay [4] it was 83.4%; in assay [5] it was 62.6%; in [6] it was 105%. The growth was 56.2% in [7], 71.3% in assay [8], 49.7% in [9] and 77.6% in assay [10].
For `O=C(C(=O)c1cc(Br)ccc1O)c1cc(Br)ccc1O`, the growth is 24.3% in [1]; 16.6% in assay [2]; 64.2% in assay [3]; 93.4% in assay [4]; 42.2% in [5]; 79.6% in assay [6]. Besides, the growth in assay [7] was 32.3%; in [8], 15.9%; in assay [9], 38.8%; in assay [10] it was 32.8%.
`COc1ccc2nc(-c3ccc(Cl)cc3)cc(-c3nnc(SCC(=O)Nc4ccc(C(C)=O)cc4)n3-c3ccccc3)c2c1`: the growth in assay [1] is 83.7%; in [2], 104%; in [3], 102%; in [4] it was 96.4%; in assay [5] it was 93.7%; in [6] it was 93.9%. Further, the growth in assay [7] was 107%; in [8], 96.8%; in assay [9], 99.5%; in [10], 95.2%.
`ICCC(c1ccccc1)(c1ccccc1)c1ccccc1`: the growth in assay [1] was -28.7% (active); in assay [2] it was 20%; in [3], 70.8%; in assay [4], 82.6%; in assay [5], 50.8%; in assay [6] it was 74.6%. The growth in assay [7] was 61.7%; in assay [8], 58.1%; in assay [9], 48.3%; in assay [10], 74.6%.
As for `NC(=NCCCCCCN=C(N)/N=C(\N)Nc1ccc(Cl)cc1)/N=C(\N)Nc1ccc(Cl)cc1`, the growth in assay [1] was 25.1%; in [2], 28.4%; in [3], 17.6%; in [4], 28.7%; in [5] it was 21.4%; in [6], 2.57% (active). Moreover, the growth in [7] is -24.1% (active); in [8], 17%; in [9] it was 18.1%; in [10], 46.8%.
In the case of `C[C@H]1c2cccc(O)c2C(O)=C2C(=O)[C@]3(O)C(O)=C(C(N)=O)C(=O)[C@@H](N(C)C)[C@@H]3[C@@H](O)[C@@H]21`, the growth is 30% in assay [1]; 27% in [2]; 33.5% in assay [3]; 78.4% in assay [4]; 66.8% in assay [5]; 70.2% in assay [6]. Further, the growth in assay [7] is 21.4%; in [8], 49%; in assay [9], 69.8%; in assay [10], 66%.
On to `CC(C)Sc1nc(Cl)c(C#N)c(-c2ccc(F)cc2)n1`, for which the growth was -25.2% (active) in assay [1]; 78.5% in assay [2]; 97.1% in assay [3]; 99.2% in assay [4]; 107% in assay [5]; 110% in [6]. The growth in assay [7] was 103%; in assay [8], 128%; in [9], 106%; in [10], 105%.
With `Cc1csc(C#Cc2cncc(O)c2)n1`, the growth in [1] is 110%; in assay [2] it was 98.5%; in assay [3], 102%; in assay [4] it was 90.9%; in [5] it was 125%; in assay [6] it was 108%. Further, the growth in [7] was -14% (active); in assay [8], 111%; in assay [9], 132%; in [10] it was 113%.
Consider `N#CSCC1CC(O)(c2ccccc2)C(c2ccccc2)C(c2ccc(Cl)cc2)O1` (stereo not given), for which the growth is -16% (active) in assay [1]; -4.14% (active) in [2]; -86.1% (active) in [3]; 0.178% (active) in assay [4]; -32.7% (active) in assay [5]; 49.5% in assay [6]. Moreover, the growth is -30.7% (active) in [7], -100% (active) in assay [8], -32.3% (active) in assay [9] and -71.5% (active) in [10].
Consider `CCCCN=C(N)c1ccc(OCCSCCOc2ccc(C(N)=NCCCC)cc2)cc1`, for which the growth in assay [1] was 44.7%; in assay [2], 26.2%; in [3], 40.7%; in assay [4] it was 84.1%; in [5], 50.8%; in assay [6], 41%. The growth in [7] is 55.1%; in assay [8] it was 39.6%; in [9] it was 47.4%; in [10], 90.9%.
For the molecule `Cn1cnc([N+](=O)[O-])c1Sc1nc(N)nc2nc[nH]c12`, the growth was 10.5% in [1]; -19.5% (active) in assay [2]; 29.5% in assay [3]; 28.7% in assay [4]; 42.8% in assay [5]; 2.59% (active) in assay [6]. The growth in assay [7] is -13.1% (active); in [8], 22.7%; in assay [9], 65.6%; in assay [10], 32.4%.
In the case of `COc1cc(/C=C/C(=O)C(C(=O)/C=C/c2ccc(OC(=O)CCNC34CC5CC(CC(C5)C3)C4)c(OC)c2)C(=O)CCNC23CC4CC(CC(C4)C2)C3)ccc1OC(=O)CCNC12CC3CC(CC(C3)C1)C2` (stereo not given), the growth was -48.6% (active) in assay [1]; -51.6% (active) in assay [2]; 8.87% (active) in assay [3]; 37.8% in assay [4]; 25.8% in assay [5]; 42.8% in [6]. For the same molecule, the growth in assay [7] was -33.2% (active); in [8] it was 14.9%; in [9], 6.55% (active); in [10], 41.7%.
Take `O=C(Nc1ccccc1)P(=O)(O)c1ccccc1`: the growth is 98% in [1]; 111% in assay [2]; 92.4% in assay [3]; 92.9% in assay [4]; 105% in assay [5]; 113% in assay [6]. Moreover, the growth is 121% in [7], 104% in [8], 107% in assay [9] and 99.4% in [10].
Turning to `CCN1CC2=C(Nc3nc(SC)[nH]c(=O)c3C2c2cc(OC)c(OC)c(OC)c2)/C(=C/c2cc(OC)c(OC)c(OC)c2)C1` (stereo not given), the growth in assay [1] is 82.5%; in assay [2] it was 96.7%; in assay [3], 94%; in [4], 106%; in assay [5], 95.9%; in assay [6] it was 110%. For the same molecule, the growth in assay [7] was 120%; in [8] it was 116%; in [9], 111%; in assay [10], 105%.
As to `CO[C@H]1/C=C/O[C@@]2(C)Oc3c(C)c(O)c4c(O)c(c(/C=N/N5C(C)CN(Cc6ccc(C#N)cc6)CC5C)c(O)c4c3C2=O)NC(=O)/C(C)=C\C=C\[C@H](C)[C@H](O)[C@@H](C)[C@@H](O)[C@@H](C)[C@H](OC(C)=O)[C@@H]1C` (stereo not given in full), the growth in [1] was 19.3%; in assay [2] it was -6.25% (active); in assay [3], 49.7%; in assay [4], 27.1%; in assay [5] it was 39.7%; in [6] it was 18.5%. The growth was 40.6% in [7], -21.1% (active) in [8], 45.6% in assay [9] and 40.1% in assay [10].
`Cc1nn2c(/C=C3/C(=O)Nc4cc(Cl)ccc43)c(-c3ccccc3)nc2s1`: the growth was 15.1% in [1]; -19.6% (active) in assay [2]; -25.2% (active) in assay [3]; 52.8% in [4]; -85.6% (active) in [5]; 73.6% in assay [6]. Also, the growth was -23.5% (active) in assay [7], -71.6% (active) in [8], -0.41% (active) in [9] and 24.2% in [10].
`CN[C@@H]1C(OC2[C@H](O[C@H]3[C@H](O)[C@@H](O)[C@H](N=C(N)N)[C@@H](O)[C@@H]3N=C(N)N)OC(C)[C@]2(O)CO)OC(CO)C(O)C1O` (stereo not given in full): the growth in assay [1] was 102%; in [2], 103%; in assay [3], 103%; in assay [4] it was 102%; in [5], 111%; in assay [6] it was 112%. Further, the growth in [7] was 105%; in assay [8], 116%; in [9] it was 112%; in assay [10], 105%.
As to `COc1cnc2c(c1)C(=O)c1c-2n(CCCn2ccnc2)c(=O)c2cc(F)ccc12`, the growth is -25% (active) in assay [1]; -28.2% (active) in assay [2]; 5.92% (active) in [3]; -30.4% (active) in assay [4]; -0.273% (active) in assay [5]; -22.5% (active) in assay [6]. For the same molecule, the growth is 4.03% (active) in assay [7], -35.5% (active) in assay [8], 15.5% in assay [9] and -3.87% (active) in assay [10].
As for `O=C(CNc1ccc2c(c1)C(=O)c1ccccc1C2=O)Nc1ccc2c(c1)C(=O)c1ccccc1C2=O`, the growth in [1] is -8.94% (active); in assay [2], -36.6% (active); in assay [3] it was -25.3% (active); in assay [4], -83.6% (active); in assay [5], -26.4% (active); in [6], -30.8% (active). For the same molecule, the growth in [7] was -72.9% (active); in [8], -99.8% (active); in [9], -1.05% (active); in assay [10] it was -40% (active).
Consider `NS(=O)(=O)c1cc(C2(O)NC(=O)c3ccccc32)ccc1Cl` (stereo not given), for which the growth in [1] was 91.9%; in assay [2], 93.2%; in assay [3], 103%; in [4], 99.1%; in [5] it was 112%; in assay [6] it was 108%. For the same molecule, the growth was 97.1% in assay [7], 123% in assay [8], 118% in assay [9] and 107% in [10].
Consider `NS(=O)(=O)c1ccc(N2CC(c3nc4ccccc4[nH]3)CC2=O)cc1` (stereo not given), for which the growth in assay [1] is 95.5%; in assay [2], 103%; in [3], 99.9%; in assay [4], 84.4%; in [5] it was 97.3%; in assay [6], 89.7%. Also, the growth is 97.2% in [7], 104% in [8], 98.2% in assay [9] and 103% in assay [10].
On to `Cn1c(=O)c2[nH]c(=S)n(Cc3ccccc3)c2n(C)c1=O`, for which the growth was 91.4% in assay [1]; 119% in assay [2]; 111% in assay [3]; 105% in assay [4]; 98.9% in assay [5]; 107% in assay [6]. Besides, the growth in assay [7] is 108%; in assay [8], 104%; in [9] it was 101%; in assay [10], 99.2%.
Consider `COc1cc(/C=N/NC(=O)c2ccc(C(F)(F)F)nc2Nc2ccc(Cl)cc2C)ccc1O`, for which the growth in assay [1] is -14.6% (active); in [2], 26.8%; in [3], 46.7%; in [4] it was 57.5%; in assay [5] it was 27.2%; in assay [6], 44.3%. Also, the growth in assay [7] is 25.1%; in [8] it was 30.4%; in [9] it was -15.1% (active); in [10] it was 30.3%.
For the molecule `COCCOCCOCCOCCOc1ccc2c(c1)C(=O)c1nc3ncccc3c(=O)n1-2`, the growth in assay [1] was -86.3% (active); in [2], -55.5% (active); in assay [3], 0.221% (active); in [4], -98.6% (active); in assay [5], -15.3% (active); in assay [6] it was -4.3% (active). For the same molecule, the growth in assay [7] is 7.34% (active); in assay [8], -60.7% (active); in assay [9], -25.2% (active); in assay [10], 0.343% (active).
For the molecule `O=C1CSC(c2ccccc2Cl)N1c1nnc(Cn2nnc3ccccc32)o1` (stereo not given), the growth is 76% in [1]; 69% in assay [2]; 82.5% in assay [3]; 91.2% in [4]; 81% in assay [5]; 94.6% in assay [6]. The growth in assay [7] was 79.6%; in assay [8], 71.4%; in [9], 103%; in assay [10], 62.4%.
